Inconclusive results are not listed. The source made the active and inactive calls. The call rests on the fitted dose curve.

From PubChem BioAssay AID2568 (National Center for Advancing Translational Sciences (NCATS), 2010) come the findings set out here.

Sequence of Neuropeptide S receptor (Homo sapiens) (Q6W5P4 whole entry, looked up): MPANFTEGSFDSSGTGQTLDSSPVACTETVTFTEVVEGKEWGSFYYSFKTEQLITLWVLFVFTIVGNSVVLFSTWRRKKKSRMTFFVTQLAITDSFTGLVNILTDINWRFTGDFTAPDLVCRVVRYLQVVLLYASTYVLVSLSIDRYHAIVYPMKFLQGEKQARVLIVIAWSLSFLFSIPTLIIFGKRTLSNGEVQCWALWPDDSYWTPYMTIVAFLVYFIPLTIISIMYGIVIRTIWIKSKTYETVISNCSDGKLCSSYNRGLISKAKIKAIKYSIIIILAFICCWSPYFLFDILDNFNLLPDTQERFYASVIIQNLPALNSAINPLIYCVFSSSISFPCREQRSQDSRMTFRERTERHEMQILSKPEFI

This experiment deals with Neuropeptide S receptor (Homo sapiens) (UniProt Q6W5P4). The experiment in a line: Confirmation Concentration-Response Assay for Antagonists of the Neuropeptide S Receptor: cAMP Signal Transduction, SAR for Probe. The settings on record: CHO-NPSR cells, cAMP TR-FRET, antagonist mode; series mostly up to 47.8 µM; activity change, negative = inhibition: at the top concentration. The text has this:
NIH Chemical Genomics Center [NCGC] NIH Molecular Libraries Probe Production centers Network [MLPCN] MLPCN Grant: X01-DA026210-01 Assay Submitter (PI): Heilig, Markus Alexander NCGC Assay Overview: Neuropeptide S receptor (NPSR), previously known as GPR154, is a recently de-orphanized G protein coupled receptor. Its endogenous ligand is the 20 amino acids peptide Neuropeptide S (NPS). […] NPS and its receptor are found in various tissues. Specifically they are highly expressed in brain areas that have been implicated in modulation of arousal, stress and anxiety. Central administration of NPS in mice produces an unusual profile of activity by inducing wakefulness and arousal, while at the same time suppressing anxiety. Therefore, NPSR may represent a novel drug target for the treatment of sleep and anxiety disorders. To identify NPSR antagonists, we developed a cell-based cAMP assay. NPS can stimulate the production of cAMP in Chinese hamster ovary cells stably expressing NPS receptor. This change in intracellular cAMP level can be detected by a homogeneous LANCE cAMP assay based on the TR-FRET (time resolved fluorescence resonance energy transfer) between a europium-labeled cAMP tracer complex and a cAMP-specific antibody labeled with Alexa Fluor 647. The europium-labeled cAMP tracer complex is formed by the tight interaction between Biotin-cAMP (b-cAMP) and streptavidin labeled with Europium-W8044 chelate (Eu-SA). Light pulse at 320 nm excites the europium of the cAMP tracer and the energy emitted is transferred to the Alexa molecule bound to the cAMP antibody, generating a TR-FRET signal at 665 nm. Residual energy from the europium will produce a light at 620 nm. The native unlabeled cAMP from cell lysates competes with the europium-cAMP tracer for antibody binding and reversely reduces the emission signal of Alexa by interrupting FRET between the two labeled molecules. Both emission signals from the FRET donor (620 nm) and the acceptor (665 nm) can be detected by a plate reader in the TRF mode. Expression of result in fluorescence ratio (665 nm/620 nm) helps to normalize differences due to cell density and reagent dispensing. This assay was successfully optimized to a 1536-well plate format. Select compounds from the primary screen (AID 1461) were chosen for confirmation based on potency, efficacy, SAR, and activity across other assays in PubChem and at NCGC. Other compounds are analogs of active compounds from the primary screen.
NCGC Assay Protocol Summary: A Chinese hamster ovary (CHO) cell line stably expressing the NPS receptor (CHO-NPSR) was obtained from Dr. Heilig lab at NIAAA and maintained in F-12 Kaighn's media (Invitrogen, Carlsbad, CA, 21127) supplemented with 10 % FBS, 100 units/ml penicillin, 100 ug/ml streptomycin and 250 ug/ml geneticin at 37C, 5% CO2 in a humidified atmosphere. Before the assay, aliquots of cells were frozen and stored at -135C. The assay was performed in 1536-well format. Data are reported for both the ratio of the two emission wavelengths, and also for the component 'donor' channel, Em2=620. […] IC50 values were determined from concentration-response data modeled with the standard Hill equation. NPS 1536-well assay protocol: (1) Fresh or frozen CHO-NPSR cells were suspended in F-12 Kaighn's media supplemented with 10 % FBS, 100 units/ml penicillin and 100 ug/ml streptomycin. Cells were plated at 4 ul/well (1200 cells) to white, tissue culture treated 1536-well plates, and then cultured at 37C, 5 % CO2 for 16 to 30 hours. (2) Add 23 nl/well of compound in DMSO solution. The final titration for each compound was between 0.6 nM and 46 uM. (3) Add 1 ul of stimulation reagent (1X HBSS buffer, 5 mM HEPES, 0.1% BSA, 500 uM RO-201724 (Sigma-Aldrich, B8279), 1.5% Alexa 647-labeled anti-cAMP antibody (from Perkin Elmer), 100 nM NPS) (4) Incubation at 37C, 5 % CO2 for 60 min. (5) Add 1 ul/well detection reagent. […]
A general note: In TR-FRET formats the signal depends on donor and acceptor labels being close together.
For the molecule `CCOC(=O)c1ccc(-n2cnc3c(c2=N)C(c2cccc(OC)c2)c2c(ccc4ccccc24)O3)cc1` (stereo not given), the Potency was 15.4 µM (active).

With `OC(c1ccccc1)(c1ccccc1)c1cnc2ccccn12`, the “activity change, negative = inhibition” value is -18.7% (inactive). Regarding `C[n+]1cc(C(O)(c2ccccc2)c2ccccc2)n2ccccc21`, the “activity change, negative = inhibition” value was -11.9% (inactive). As for `COc1cccc(C2c3c(ncn(-c4ccccc4Br)c3=N)Oc3ccc4ccccc4c32)c1` (stereo not given), the Potency is 12.2 µM (active). Same read-out and setting: with `COc1cccc(C2c3c(ncn(-c4cccc(Cl)c4)c3=N)Oc3ccc4ccccc4c32)c1` (stereo not given) the figure was 15.4 µM (active); with `COc1cccc(C2c3c(ncn(-c4ccc(C#N)cc4)c3=N)Oc3ccc4ccccc4c32)c1` (stereo not given), 15.4 µM (active); with `COc1ccc(C2c3c(n(Cc4ccccc4)cnc3=N)Oc3ccc4ccccc4c32)cc1OC` (stereo not given), 48.7 µM (active). Still for that read-out and setting: the figure for `COc1cccc(C2c3c(ncn(-c4cccc(OC)c4)c3=N)Oc3ccc4ccccc4c32)c1` (stereo not given) is 9.72 µM (active); for `COc1cccc(C2c3c(ncn(-c4cccc(F)c4)c3=N)Oc3ccc4ccccc4c32)c1` (stereo not given) it is 3.87 µM (active).

On to `COc1cccc(C2c3c(ncn(-c4cccnc4)c3=N)Oc3ccc4ccccc4c32)c1` (stereo not given), for which the Potency was 12.2 µM (active). Consider `COc1cccc(C2c3c(ncn(-c4ccccc4C)c3=N)Oc3ccc4ccccc4c32)c1` (stereo not given), for which the Potency is 9.72 µM (active).

On to `COc1cccc(C2c3c(ncn(-c4cccc(C)c4)c3=N)Oc3ccc4ccccc4c32)c1` (stereo not given), for which the Potency was 12.2 µM (active). `COc1ccc(C2c3c(N)nc(CCc4ccccc4)nc3Oc3ccc4ccccc4c32)cc1OC` (stereo not given): the Potency was 48.7 µM (active).

In the case of `COc1ccc(C2c3c(ncn(Cc4ccccc4)c3=N)Oc3ccc4ccccc4c32)cc1OC` (stereo not given), the Potency is 19.4 µM (active). Turning to `COc1cccc(C2c3c(ncn(-c4ccccc4C(C)(C)C)c3=N)Oc3ccc4ccccc4c32)c1` (stereo not given), the Potency was 12.2 µM (active). As to `COc1ccc(C2c3c(ncn(CCCc4ccccc4)c3=N)Oc3ccc4ccccc4c32)cc1OC` (stereo not given), the Potency is 24.4 µM (active). Regarding `COc1ccc(C2c3c(nc(Cc4ccccc4)[nH]c3=O)Oc3ccc4ccccc4c32)cc1OC` (stereo not given), the “activity change, negative = inhibition” value was -20.3% (inactive). `COc1cccc(C2c3c(ncn(-c4ccc(C(C)(C)C)cc4)c3=N)Oc3ccc4ccccc4c32)c1` (stereo not given): the Potency was 15.4 µM (active). Still for that read-out and setting: with `COc1cccc(C2c3c(ncn(-c4cccc(Br)c4)c3=N)Oc3ccc4ccccc4c32)c1` (stereo not given) the figure was 19.4 µM (active). Regarding `COc1ccc(C2c3c(nc(CCCc4ccccc4)[nH]c3=O)Oc3ccc4ccccc4c32)cc1OC` (stereo not given), the “activity change, negative = inhibition” value was -18.2% (inactive).

With `COc1cccc(C2c3c(ncn(-c4ccc(-c5ccccc5)cc4)c3=N)Oc3ccc4ccccc4c32)c1` (stereo not given), the “activity change, negative = inhibition” value is -18.1% (inactive).

Take `COc1ccc(C2C3=C(N=CN(CCN4CCOCC4)C3N)Oc3ccccc32)cc1OC` (stereo not given): the “activity change, negative = inhibition” value is -10.3% (inactive). For `COc1cccc(C2c3c(ncn(-c4ccccc4OC)c3=N)Oc3ccc4ccccc4c32)c1` (stereo not given), the Potency was 6.14 µM (active).

As for `Cc1c(P(=S)(c2ccccc2)c2ccccc2)c2ccccc2n1C(=O)NCc1ccccc1`, the Potency was 31.5 µM (active). Take `Cc1c(P(=O)(c2ccccc2)c2ccccc2)c2ccccc2n1C`: the “activity change, negative = inhibition” value is -18.1% (inactive).

Consider `COc1cccc(C2c3c(ncn(-c4ccc(F)cc4)c3=N)Oc3ccc4ccccc4c32)c1` (stereo not given), for which the Potency was 15.4 µM (active). `COc1cccc(C2c3c(ncn(-c4ccncc4)c3=N)Oc3ccc4ccccc4c32)c1` (stereo not given): the Potency is 19.4 µM (active). Same read-out and setting: with `COc1ccc(C2c3c(n(CCCc4ccccc4)cnc3=N)Oc3ccc4ccccc4c32)cc1OC` (stereo not given) the figure was 24.4 µM (active).

Regarding `Cc1c(P(=S)(c2ccccc2)c2ccccc2)c2ccccc2n1Cc1ccccc1`, the “activity change, negative = inhibition” value is -21.2% (inactive). `Cc1c(P(=S)(c2ccccc2)c2ccccc2)c2ccccc2n1C(=O)NCc1ccc(F)cc1`: the Potency is 31.5 µM (active). The same measure, in the same setting: the figure for `COc1cccc(C2c3c(ncn(-c4ccc(Br)cc4)c3=N)Oc3ccc4ccccc4c32)c1` (stereo not given) is 15.4 µM (active); for `COc1ccc(C2c3c(ncn(CCc4ccccc4)c3=N)Oc3ccc4ccccc4c32)cc1OC` (stereo not given) it is 24.4 µM (active). On the same count and under the same terms, the figure for `COc1ccc(C2c3ccccc3Oc3ncn(CCN4CCOCC4)c(=N)c32)cc1OC` (stereo not given) is 6.14 µM (active).

For `Cc1c(C(O)(c2ccccc2)c2ccccc2)[n+]2ccccc2n1C`, the “activity change, negative = inhibition” value is -2.91% (inactive). With `COc1ccc(C2c3ccc4ccccc4c3Oc3ncn(CCN4CCOCC4)c(=N)c32)cc1OC` (stereo not given), the Potency was 48.7 µM (active). In the case of `c1ccc(P(c2ccccc2)c2cnc3ccccn23)cc1`, the “activity change, negative = inhibition” value was -26.4% (inactive). As to `COc1cccc(C2c3c(ncn(-c4ccccc4SC)c3=N)Oc3ccc4ccccc4c32)c1` (stereo not given), the Potency was 7.72 µM (active).

Turning to `COc1cccc(C2c3c(ncn(-c4ccccc4Cl)c3=N)Oc3ccc4ccccc4c32)c1` (stereo not given), the Potency was 12.2 µM (active).

For `Cc1c(P(=S)(c2ccccc2)c2ccccc2)c2ccccc2n1CCc1ccccc1`, the “activity change, negative = inhibition” value was -9.1% (inactive). Take `COc1cccc(C2c3c(ncn(-c4ccccc4-c4ccccc4)c3=N)Oc3ccc4ccccc4c32)c1` (stereo not given): the Potency was 38.7 µM (active).
